In the supplement of paper PMC10338343:
± gives the standard deviation. In all, about 8,200 sequences were measured (“pre-steady-state target cleavage rate”: median about 0.024, highest 2% from about 1.3 on). The list comes from a sample in which the highest values are over-represented; it also holds similar and randomly drawn sequences.

System: MIWI (PIWIL1) piRISC loaded with L1MC piRNA (30 nt)
Test: pre-steady-state target cleavage rate (min^-1); MIWI and MILI are mouse PIWI proteins and EfPiwi is from a freshwater sponge; tags in brackets are library labels; higher = faster piRNA-guided slicing of the target
Settings: guide: L1MC piRNA 5'p-UAACUAAAUACUAUGCAAGCUGUAGGUCCU
Experimental: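 Cleave-'n-Seq: a library of target RNAs (target site embedded in constant flanks, ACAGCATTCCGCGTTAGTGATATCCG... 5' flank; DNA-blocked outside the site) at 0.1 nM was incubated with 1 nM active mouse MILI or MIWI piRISC (synthetic 5'-monophosphorylated piRNA guide) with or without 500 nM mouse GTSF1 at 33 °C for 1 min to 16 h. Uncleaved targets were sequenced and normalised to non-target controls, and the pooled three trials were fitted to a burst-and-steady-state model to give the pre-steady-state cleavage rate (min^-1; k3 is constrained to at most 1e-4). Sequence is the target site only; target names encode pairing extent (gX:gY) and contiguous / 1-mismatch / 2-mismatch / bulge geometry. Fits with R² ≤ 0 are excluded.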

[1] = auxiliary factor: 500 nM mouse GTSF1
[2] = auxiliary factor: none (no GTSF1)

Sequence	pre-steady-state target cleavage rate [1]	pre-steady-state target cleavage rate [2]
UCGUCCUACAGCUUGCAUAGUAUUUAGAAA	0.469 ± 0.042	0.00751 ± 0.0029
UCCUGGAUGUGCAUGCAUAGUAUUUAGUAA	0.0251 ± 0.0072	0.00346 ± 0.0025
UCCACCUACAGCUUGCUUAGUAUUUAGUAA	0.484 ± 0.044	0.0103 ± 0.0023
UCCUGGAUGUGCUUGCAUAGUAAUUAGUUA	0.0816 ± 0.011	0.0162 ± 0.0045
AGGACCUACAGCUUGCGUAGUAUUUAGUUA	1.24 ± 0.077	0.075 ± 0.013
UCCUCCUACAGCUUGAUAGUAUUUAGUUA	0.824 ± 0.05	0.00583 ± 0.0021
UGGACCAUCAGCUUGCAUAGUAUUUAGUAA	1.05 ± 0.053	0.0577 ± 0.013
AGCACCUACAGCUUGCAUAGUAUUUAGUAA	0.974 ± 0.12	0.197 ± 0.062
UCCUGGAACAGCUUGUAUAGUAUUUAGUUA	1.37 ± 0.056	0.0564 ± 0.012
UGGACCAACAGCUUGCAAAGUAUUUAGUUA	1.38 ± 0.062	0.0368 ± 0.0072
UCCUGGAUGAGCUUGCAUAGUAUUCUAGUUA	0.28 ± 0.036	0.0103 ± 0.0031
UGGACCUACACCUUGCAUAGUAUUUUCAAA	0.327 ± 0.05	0.00389 ± 0.0023
UCCAGCUACAGCUUGCAUAGUAAUUAGUUA	0.475 ± 0.038	0.0163 ± 0.0027
UCCUGGUACAGCUUGCAUCGUAUUUAGUUA	0.203 ± 0.024	0.0269 ± 0.0059
UCCUGCUUCAGCUUGCAUAGUAUUUAGUAA	0.537 ± 0.036	0.0275 ± 0.0068
UCCACCAACAGCUUGCUUAGUAUUUAGUUA	1.31 ± 0.061	0.026 ± 0.0061
UGGACGUACAGCUUGCAAAGUAUUUAGUUA	1.3 ± 0.045	0.0558 ± 0.0096
ACGUCCUACAGCUUGCAUAGUAUUUAGUUA	1.52 ± 0.055	0.0835 ± 0.013
UCCACGUACAGCUUGCUUAGUAUUUAGUUA	1.31 ± 0.058	0.0408 ± 0.0091

Sequence	pre-steady-state target cleavage rate [1]	pre-steady-state target cleavage rate [2]
AGGACCUACAGUUUGCAUAGUAUUUAGUUA	1.25 ± 0.073	0.0653 ± 0.0093
UCGACCUCCAGCUUGCAUAGUAUUUAGUUA	1.17 ± 0.06	0.0635 ± 0.0099
UCCACCUACAGCUUGCAUAGUAUCUUAGUUA	0.709 ± 0.057	0.0225 ± 0.005
UGGACCUACAGCAUGGAUAGUAUUUAGUUA	1.47 ± 0.1	0.0301 ± 0.0054
UCCUGGAUGUCCUUGCAUAGUAUAUUAGUUA	0.025 ± 0.0089	
UCCUGGAUGAGCUUGCUUAGUUUUUAGUUA	0.0242 ± 0.0064	0.00971 ± 0.0022
AGGACCUACGGCUUGCAUAGUAUUUAGUUA	1.27 ± 0.077	0.0872 ± 0.017
UCCUGGUACACCUUGCAUAGUAAUUAGUUA	0.546 ± 0.1	0.00728 ± 0.0025
UCCUGCCACAGCUUGCAUAGUAUUUAGUUA	1.2 ± 0.051	0.0769 ± 0.013
UGGAGCUACAGCUUGCAUUGUAUUUAGUUA	0.934 ± 0.038	0.0337 ± 0.0068
UCCUGGAUCAGCUUGCAUAGUAUUAUGUAA	0.0189 ± 0.0065	0.00377 ± 0.0026
UCCUGGAUCUGCAUGCAUAGUAUUUAGUUA	0.204 ± 0.024	0.00439 ± 0.002
UCCACGUACAGCUUGCAUAGUAUUUAGUUA	1.35 ± 0.047	0.0658 ± 0.0097
UGGACCUACAGCUUGCAUGGUAUUUAGUUA	1.38 ± 0.079	0.0478 ± 0.01
UCCUGGAAGAGCUUGCAUAGUAUUUUGUUA	0.704 ± 0.076	0.0231 ± 0.0062
UCCUGCUACAGCUUGCUUAGUAUUAAGUUA	0.403 ± 0.038	0.00887 ± 0.0026
AGGACCUACAGCAUUGCAUAGUAUUUAGUUA	1.28 ± 0.12	0.0689 ± 0.014
ACGACCUACAGCAUGCAUAGUAUUUAGUUA	1.43 ± 0.053	0.082 ± 0.021
